SMILES strings stand for the structures. Inconclusive results are not listed. Unmarked numbers belong to inactive results. Calls come from the whole dose curve; tested in HEK293 reporter line.
% is set by controls: 0 for no effect and ±100 for the full control effect.

The test is described as follows: qHTS for Inhibitors of the Functional Ribonucleoprotein Complex (vRNP) of Lassa (LASV) Arenavirus: LASV Primary Screen - GLuc reporter signal (AID 1347082). Note: nearly all actives have a fitted effect of over 60% in size. Particulars: LASV minigenome vRNP, Gaussia luciferase reporter; series mostly up to 57.5 µM; activity change, negative = inhibition: at the top concentration.
Turning to `O=C1N[C@@H](Cc2cnc[nH]2)C(=O)N2CCC[C@@H]12`, the “activity change, negative = inhibition” value was 0.011%. Then `CCCCCCC[C@@H](C/C=C/CCC(=O)O)OC`, with -1.66%; and `OC[C@H]1O[C@@H](OC[C@H]2O[C@@H](O)[C@H](O)[C@@H](O)[C@@H]2O)[C@H](O)[C@@H](O)[C@@H]1O`, with 9.04%. The value for `CCCC1CCCC(=O)O1` (stereo not drawn) was -10.3% [at 115 µM]; that for `CC1(C)C[C@H]2C3=CCC4[C@@]5(C)CC[C@H](O)C(C)(C)C5CC[C@@]4(C)[C@]3(C)[C@@H](O)[C@@H](O)[C@@]2(CO)[C@@H](O)[C@@H]1O` (stereo partly drawn) was 0.613%.

For the molecule `C[C@]1(CC/C(=C/CO)CO)[C@H](CO)CC[C@@]23COC(=O)C2=CCC[C@@H]31`, the “activity change, negative = inhibition” value is -6.63%.

`CC(C)c1cccc(O)c1`: the “activity change, negative = inhibition” value is 9.07% [at 115 µM]. `CC1CC(C)C(=O)C1=O` (stereo not drawn): the “activity change, negative = inhibition” value was 13.8% [at 115 µM]. The value for `CC1=CC[C@@]23C[C@@H]1C(C)(C)[C@@H]2CC[C@H]3C` was -2.66% [at 115 µM]. Then `COc1cc(O)c(C(C)=O)c2c1C=CC(C)(C)O2`, with 0.303%; and `CC(Cc1c[nH]c2ccccc12)C(=O)O` (stereo not drawn), with 5.31%; and `O=c1c(O)c(-c2ccccc2)oc2cc(O)cc(O)c12`, with 0.406%.

In the case of `CC1(C)CC(=O)c2cc(O)ccc2O1`, the “activity change, negative = inhibition” value was 1.65%. For the molecule `Oc1cc(O)cc(C=Cc2ccc(O)c(O)c2)c1`, the “activity change, negative = inhibition” value is 7.48%. For `COc1ccc2c(Oc3ccc(NC(=O)c4c(C)n(CC(C)(C)O)n(-c5ccccc5)c4=O)nc3)ccnc2c1`, the “activity change, negative = inhibition” value is -14.1%. `O=C1CCCCCCCCCCCCCC1`: the “activity change, negative = inhibition” value was -4.88% [at 115 µM]. On to `COC1=C(C)C(O)=C(C(=O)/C=C/c2ccccc2)C(=O)C1(C)C`, for which the “activity change, negative = inhibition” value was 8.3%. Regarding `CCN1C[C@]2(C)CCC(OC)[C@@]34C5C[C@@H]6CC[C@@](O)(C5C(=O)O6)[C@@H](C(O)C23)[C@@H]14` (stereo partly drawn), the “activity change, negative = inhibition” value was 2.87%.

Values taken from PubChem BioAssay (NCATS).
